Screening data from PubChem BioAssay.
Sampled rows, rich in hits. Any-hit rate of the full collection: about 3.7%.
Anthrax LF inh2 = blocks Bacillus anthracis lethal factor protease; AID 588501; 0.12% of 360,000 active; inhibition, % at 10 µM; P15917; multiplex microsphere protease cleavage assay, LF
MazF activator = increases E. coli MazEF RNase cleavage of RNA; P0AE70; FAM/BHQ RNA-DNA oligo cleavage fluorescence, 5 h; activation, % at 20 µM; 0.32% of 350,000 active; in the data active = activation above about 50%
Target sequence (P0AE70 whole entry, looked up): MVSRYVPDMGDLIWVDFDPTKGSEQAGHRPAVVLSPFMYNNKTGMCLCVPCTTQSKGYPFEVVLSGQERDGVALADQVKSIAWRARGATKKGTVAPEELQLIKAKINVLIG
BoNT F protease = inhibitors of Botulinum neurotoxin F light chain protease; AID 588497; inhibition, % at 10 µM; 0.22% of 360,000 active; Multiplex microsphere protease cleavage assay, flow cytometry; in the data active = inhibition above about 35%, passing the limit was not always enough; inconclusive = no clear call, values can overlap the other calls
BoNT-A LC inh2 = BoNT A light chain protease inhibition; multiplex microsphere protease substrate cleavage, flow cytometry; inhibition, % at 10 µM; 0.17% of 360,000 active
Bead autofluor = flagged as autofluorescent in microsphere protease counterscreen. fluorescence intensity (concentration not given with the values). AID 624483. 3.1% of 360,000 active. compound autofluorescence counterscreen, microsphere flow cytometry; active compounds read high; in the data active = fluorescence intensity above about 16000; inconclusive = no clear call, values can overlap the other calls
Hits are given with their value; . = inactive; ? = inconclusive; / = no result shown. Cut-off read from the data, not from the text of the source, unless noted: active = inhibition above about 30%; inconclusive = no clear call, values can overlap the other calls; inactive = below that.

SMILES	Anthrax LF inh2	MazF activator	BoNT F protease	BoNT-A LC inh2	Bead autofluor
CCCCN(C=O)c1c(CC)nc2c(OCC3CCCCC3)cccn12	.	/	.	.	.
CCC(C)(C)n1nnnc1C(c1cc2cc(C)cc(C)c2[nH]c1=O)N1CCCC1 (stereo not given)	.	.	.	.	.
CC1(C)CC(NC(=O)C23CCC(C)(C2Br)C3(C)C)CC(C)(C)N1 (stereo not given)	.	.	35	.	.
CCc1cc(=O)oc2cc3oc(C)c(C)c3cc12	.	.	.	?	19139
COc1cc2ccccc2cc1C(=O)N1CCN(c2ccccn2)CC1	.	.	.	.	.
CC(C)Nc1nnc(SCC(=O)Nc2sccc2C#N)s1	.	.	.	.	.
CCOc1cc(S(=O)(=O)N2CCCCC2)ccc1F	.	.	.	.	22074
COCCCNC(=O)/C=C/c1cccc(Cl)c1	.	.	.	.	20665
O=C(OCc1ccc(COC(=O)c2cccnc2Cl)cc1)c1cccnc1Cl	.	.	.	.	.
CCOc1ccc(C2c3cc(OC)c(OC)cc3CC(=O)N2c2ccccc2)cc1 (stereo not given)	.	.	.	.	20080
CCOC(=O)c1sc(=S)n(-c2ccc(Cl)cc2)c1SC	.	.	.	.	21737
COc1ccc2oc(C(=O)CCC(=O)O)c(N)c2c1	.	.	.	.	.
Cc1ccc(N2C(=O)c3n[nH]c(C)c3C2c2ccco2)cc1 (stereo not given)	.	.	.	?	22119
COC(=O)c1cc(OC)nc2ccc(Br)cc12	.	.	.	.	.
c1ccc(-c2nc(C3CCCCC3)no2)cc1	.	.	.	.	.
Nc1c(C(=O)c2ccccc2)oc2ccc(Br)cc12	.	.	.	.	20833
CCCCc1nc2ccccc2c(=O)n1-c1ccccc1[N+](=O)[O-]	.	.	.	.	?
CCc1cccc(C)c1NC(=S)NCc1ccc2[nH]c(C)cc2c1	.	.	.	39.9	.
COc1ccc(NC(=O)C2CC(=O)NC3=C2C(=O)CC(C)(C)C3)cc1 (stereo not given)	.	.	.	.	23174
COC(=O)c1ccc2nc(-c3ccco3)c(Cc3ccc(OC)cc3C)n2c1	.	/	.	.	.
CCOC(=O)CSc1nc2ccccc2c(=O)n1CC1COc2ccccc2O1 (stereo not given)	.	.	.	.	22016
O=C(Nc1ccc(F)cc1F)c1ccc(-n2cncn2)nc1	.	.	.	?	21818
CCCOc1cccc(C2C(C(=O)c3ccco3)=C(O)C(=O)N2c2nnc(C)s2)c1 (stereo not given)	.	.	.	.	.
Cc1sc2nc(SCC(=O)NCCO)n(C)c(=O)c2c1C	.	.	.	?	21991
c1ccc(Oc2cnc3ccccc3n2)cc1	.	.	.	.	23310
SMILES	Anthrax LF inh2	MazF activator	BoNT F protease	BoNT-A LC inh2	Bead autofluor
NC(=O)c1cc2cc(Cl)ccc2oc1=O	.	.	.	.	.
COc1cc(CN2CCC(C(=O)N3CCN(c4ccccc4F)CC3)CC2)ccc1O	.	.	.	.	23648
CCOC(=O)CSc1nc2c(sc(=S)n2-c2ccccc2OC)c(=O)n1Cc1ccco1	.	.	.	.	16526
Nc1ccccc1C(=O)NNc1c2ccccc2nc2ccccc12	.	.	?	.	.
Cc1ccc(C(=O)Nc2ccccc2C(=O)O)cc1S(=O)(=O)NC1CCCCC1	.	.	.	.	.
CCOC(=O)C1C(c2ccccc2Cl)NC(=O)N(C)C1(O)C(F)(F)F (stereo not given)	.	.	.	.	16952
CCOC(=O)C1=NN2C(O)C3(C)CC(C(=O)OCC)=NN3C(O)C2(C)C1 (stereo not given)	.	.	.	.	.
CCc1ccccc1NC(=O)CSc1nc2n[nH]c(C)c2c(=N)n1-c1ccc(OC)cc1	.	.	.	.	.
Cc1onc(-c2ccccc2)c1C(=O)N(CC(C)C)c1c(N)n(CC(C)C)c(=O)[nH]c1=O	.	.	.	.	.
CC(=O)c1cc(-c2ccccc2)n(CC(=O)N2CCC(C)CC2)c1C	.	.	.	?	17028
O=[N+]([O-])c1ccc(N=Nc2ncc[nH]2)cc1	.	.	.	.	.
Cn1c(=O)c2c(nc(CN3CCN(C(=O)c4ccco4)CC3)n2Cc2ccc(Cl)cc2)n(C)c1=O	.	.	.	.	18363
Cc1ccc(C)n1-c1ccc(N2CCOCC2)nc1	.	.	.	.	22547
Cc1ccc(C(=O)CSc2nnc(-c3ccccc3)n2-c2ccccc2)o1	.	.	.	?	20254
Cn1ncc(N=Cc2c(O)ccc3ccccc23)c1C(=O)Nc1cccc(Cl)c1	.	360	.	.	.
O=C(c1cccs1)N(Cc1ccco1)C1CCS(=O)(=O)C1 (stereo not given)	.	.	.	.	22695
CC1(C(=O)OCC(=O)Nc2nc(-c3ccc(F)c(F)c3)cs2)CC1(Cl)Cl (stereo not given)	.	.	.	.	.
Cc1ccc(-n2nc3c(=O)n(CCCC(=O)NCc4cccc(F)c4)nc(C)c3c2C)cc1	.	.	.	.	.
CCn1cc(/C=C(/C#N)S(=O)(=O)c2ccccc2)cn1	.	.	.	.	23211
COc1cccc(C(=O)NCc2ccco2)c1OC	.	.	.	.	.
Cn1nnnc1SCC(=O)NCc1cccc(C(=O)O)c1	.	.	.	?	20029
CC1(C(=O)Nc2ccccc2)CCN1C(=O)CCc1ccc(Cl)cc1Cl (stereo not given)	.	/	.	.	.
O=c1[nH]c2ccc(N=Cc3c(O)ccc4cc(Br)ccc34)cc2[nH]1	.	256.0	.	.	.
COc1cccc2c1SCc1ccccc1C2CC(N)=O (stereo not given)	.	.	.	.	.
COc1ccc([C@H]2C[C@@H](n3cc(COC(=O)c4ccccc4)nn3)[C@H](O)CN2C(=O)C2CCCCC2)cc1	.	.	.	.	.
SMILES	Anthrax LF inh2	MazF activator	BoNT F protease	BoNT-A LC inh2	Bead autofluor
COc1ccc(S(=O)(=O)NCc2ccc(C(=O)N3CCN(Cc4ccccc4)CC3)cc2)cc1	.	.	.	.	.
O=S(=O)(c1cccc(-n2cnnn2)c1)N1CCOCC1	.	.	.	.	.
CSc1snnc1-c1ccccc1	.	.	.	.	.
CN1CCN([C@@H]2CS(=O)(=O)N[C@H]2COCc2ccccc2)CC1	.	/	.	.	.
CCCn1c(SCC(=O)Nc2ccc3c(c2)OCCO3)n[nH]c1=O	?	.	?	?	?
CC(C)(C)n1nnnc1C(c1cc2cc3c(cc2[nH]c1=O)OCO3)N1CCN(c2ccccc2)CC1 (stereo not given)	.	.	.	.	.
Cc1cnn(C(=O)c2oc3ccccc3c2C)c1	.	.	.	.	22067
O=c1oc2ccccc2c(N2CCC(c3ccccc3)CC2)c1[N+](=O)[O-]	.	.	.	.	.
Cc1occc1-c1nnc(SCC(=O)N(C)C)o1	.	.	.	.	19878
